ALOX15B inhib – qHTS Assay for Inhibitors of 15-hLO-2 (15-human lipoxygenase 2); Polyunsaturated fatty acid lipoxygenase ALOX15B (Homo sapiens), O15296; purified 15hLO-2, xylenol orange hydroperoxide absorbance; Potency, µM (series often up to 57.1 µM), for inactives: at the highest dose activity change, negative = inhibition, hits mostly inhibitors; 110,000 compounds, 0.56% hits; also: potency is read from the fitted curve at half-maximal effect; nearly all actives have a fitted effect of over 60% in size
Target sequence (O15296 whole entry, looked up): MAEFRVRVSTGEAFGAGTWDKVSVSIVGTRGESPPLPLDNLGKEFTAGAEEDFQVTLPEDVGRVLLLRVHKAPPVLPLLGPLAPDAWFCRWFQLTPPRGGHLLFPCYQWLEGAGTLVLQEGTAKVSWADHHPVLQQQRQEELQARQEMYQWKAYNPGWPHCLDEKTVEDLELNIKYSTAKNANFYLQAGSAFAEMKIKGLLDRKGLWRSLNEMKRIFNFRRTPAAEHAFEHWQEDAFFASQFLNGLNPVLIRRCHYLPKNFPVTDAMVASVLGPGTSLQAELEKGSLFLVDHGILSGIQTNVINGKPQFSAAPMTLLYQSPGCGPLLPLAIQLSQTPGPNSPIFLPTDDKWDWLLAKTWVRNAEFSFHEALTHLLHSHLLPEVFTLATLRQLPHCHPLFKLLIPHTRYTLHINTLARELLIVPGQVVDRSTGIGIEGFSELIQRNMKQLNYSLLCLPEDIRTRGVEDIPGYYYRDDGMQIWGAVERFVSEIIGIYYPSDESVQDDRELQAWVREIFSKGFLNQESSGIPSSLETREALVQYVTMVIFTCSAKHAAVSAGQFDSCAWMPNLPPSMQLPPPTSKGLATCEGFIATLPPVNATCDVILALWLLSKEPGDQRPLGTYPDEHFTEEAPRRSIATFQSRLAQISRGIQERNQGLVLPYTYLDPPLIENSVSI
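Purified human 15hLO-2 (50 nM final) preincubated with compounds 15 min at room temperature in 25 mM Hepes pH 7.5, 0.01% Triton X-100, then 45 uM arachidonic acid added for 90 min; hydroperoxide detected via ferrous/xylenol orange, 573/405 nm absorbance ratio.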
PNC assembly inh – High Content Assay for Compounds that inhibit the Assembly of the Perinucleolar Compartment; 140,000 compounds, 3.1% hits; activity change (PNC), negative = inhibition, % at 10 µM; PC3M PTB-GFP, PNC prevalence imaging, 16 h; stronger effect = lower value;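 active = readout at or below -70, meaning at least 70% loss of cells showing the perinucleolar compartment, a nuclear body marking cancer cells; inconclusive = readout between -30 and a set limit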;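 also: plate controls were DMSO wells for no effect and camptothecin positive control wells for full effect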
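PC3M cells stably expressing PTB-GFP, 750–1000 cells/well, treated 16 h at 37 °C with compound (23 nl of library stock), in duplicate. After paraformaldehyde fixation and Hoechst stain, imaged at 20x; PNC prevalence scored by image analysis.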
IMPase inh – qHTS Assay for Identifying the Cell-Membrane Permeable IMPase Inhibitors; Inositol monophosphatase 1 (Rattus norvegicus), P97697; CHO-M1 cells, IP1 accumulation, HTRF TR-FRET ratio; inhibition (IP1 accumulation), % at 46.1 µM; 120,000 tested, under 10 active; AID 901, 2007; active = well fitted curve in the direction sought with a large enough effect in the signal ratio, not every such curve was filed as active; inconclusive = small, poorly fitted or top-dose-only effect, or a change in a side signal; inactive = no such curve, though single readings can be large or run the other way; the % refers to the signal ratio;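 also: cells stimulated with carbachol in lithium chloride buffer; plate controls were DMSO basal wells for no effect and reference inhibitor wells for full effect; higher means more IMPase inhibition seen as more IP1 and lower FRET ratio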
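In this qHTS, compounds (final up to 46 uM) act on CHO-M1 cells that are then activated through the M1 receptor with carbachol, in pH 7.4 buffer containing 50 mM LiCl, for 30 min. IP1 accumulation is quantified by the IP-One immunoassay.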
IMPase Li cell – qHTS Assay for Identifying the Cell-Membrane Permeable IMPase Inhibitors: Potentiation with Lithium; CHO-M1 cells, IP1 TR-FRET (IP-One), carbachol + lithium; Potency, µM (top dose mostly 59.4 µM), for inactives: top-dose activity, negative = IMPase inhibition, most hits filed as inhibitors; 210,000 compounds, 0.35% hits;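 also: IP1 builds up when IMPase is blocked and the TR-FRET signal falls; potency is read from the fitted curve at half-maximal effect; plate controls were basal vehicle for no effect and high inhibitor control for full effect; nearly all actives have a fitted effect of over 50% in size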
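Steps: plate 2000 CHO-M1 cells per well and culture 16–30 h; add compound and lithium; incubate 30 min, 37C; add d2-IP1 tracer and Eu cryptate anti-IP1 antibody in lysis buffer; read after 10 min at room temperature.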
ALOX12 inhib – qHTS Assay for Inhibitors of 12-hLO (12-human lipoxygenase); Polyunsaturated fatty acid lipoxygenase ALOX12 (Homo sapiens), P18054; purified 12-hLO, xylenol orange hydroperoxide absorbance; Potency, µM (highest dose often 57.1 µM), for inactives: at the top dose activity change, negative = inhibition, most hits filed as inhibitors; 150,000 compounds, 0.12% hits; also: potency is read from the fitted curve at half-maximal effect; nearly all actives have a fitted effect of over 55% in size
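Purified human 12hLO (150 nM), preincubated 15 min with compound, then 40 uM arachidonic acid for 30 min, room temperature, Hepes pH 7.0 with 0.01% Triton X-100. Hydroperoxide detected by ferrous iron/xylenol orange; 573/405 nm absorbance ratio gives reaction progress.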
An asterisk follows results filed as active; ? = inconclusive; · = no result shown; [ ] = remark or other dose. Many of the other results were omitted from the sample, so hits are more common in it than they were. Unless noted, calls follow the shape of the dose curve; as a rule, active = well fitted curve in the direction sought with a large enough effect; inconclusive = small, poorly fitted or top-dose-only effect, or another doubt; inactive = no such curve, though single readings can be large; an effect the other way counts as inactive or inconclusive. Unless noted, % is scaled to controls: 0 for no effect and ±100 for the full control effect.

SMILES	ALOX15B inhib	PNC assembly inh	IMPase inh	IMPase Li cell	ALOX12 inhib
COc1ccc(CNc2ncnc3ccc(-c4ccc(N(C)C)cc4)cc23)c(OC)c1	2%	·	·	-5%	·
CCN(CC)C(=O)CSc1nc2ccc(NC(=O)CSc3nnc(N)s3)cc2s1	-15%	-100*	4	11%[38.3 µM]	0%
CCSc1cnn(-c2ccccc2)c(=O)c1SCC	-1%	61	?	10µM*	1%
COc1cc(CN2CCN(C(=O)CC(C)C)CC2)cc(OC)c1OC	-10%	?	4	2%[38.3 µM]	-4%
CCOc1ccc(CNC(=O)C(CC)n2nc(C)n3c(cc4occc43)c2=O)cc1OC (stereo not given)	-4%	-89*	-12	-9%[38.3 µM]	-5%
Cn1c(SCc2ccccc2)nnc1C1CCCNC1 (stereo not given)	2%	-107*	-9	26%[38.3 µM]	-2%
Cc1cc(NS(=O)(=O)c2ccc(NC(=O)C(C(C)C)N3C(=O)c4ccccc4C3=O)cc2)nc(C)n1 (stereo not given)	-6%	-88*	2	1%[38.3 µM]	5%
COC(=O)c1ccc(NS(=O)(=O)N(C)C)cc1	2%	29	-1	13%[38.3 µM]	5%
O=C(Nc1ccccc1)c1cc(Cl)nc2ccccc12	·	-100*	·	8%	0%
Cc1ccc(C)c2[nH]c(=O)c(CN(Cc3ccco3)S(=O)(=O)c3ccc4c(c3)OCCO4)cc12	26%	?	11	38%[38.3 µM]	-10%
CCOc1ccccc1N(CC(=O)Nc1ccc2c(c1)OCO2)S(C)(=O)=O	3%	9	7	-4%[38.3 µM]	-6%
COc1ccc(-c2nc3c(c4c2C[C@H](c2ccccc2)OC4)CN(C(=O)N[C@@H](C)c2ccccc2)CC3)c(C)c1	·	·	·	3%	-2%[11.4 µM]
C[C@@H]1[C@H](O)[C@@H](C)/C=C/C=C/C=C/C=C/C=C/C=C/C=C/[C@H](O[C@@H]2O[C@H](C)[C@@H](O)[C@H](N)[C@@H]2O)C[C@@H]2O[C@](O)(C[C@@H](O)C[C@@H](O)[C@H](O)CC[C@@H](O)C[C@@H](O)CC(=O)O[C@H]1C)C[C@H](O)[C@H]2C(=O)O	4%	·	·	-11%	0%
CCOc1ccc(NC(=O)CSc2nccn2C)cc1	·	-100*	-3	2%	4%
N#C/C(=C/c1ccc(N2CCCCC2)cc1)c1cccc(F)c1	·	-16	13	3%	2%
CN(C)c1ncc2nc(-c3cc(F)cc(F)c3)c(=O)n(Cc3cccs3)c2n1	6%	·	·	5.6µM*	-4%
COC(=O)Nc1nc(C)c(C(=O)c2ccccc2)s1	-7%	?	-3	23%[38.3 µM]	-1%
CCSc1nnc(-c2ccccc2SC)o1	·	·	·	11µM*	·
CN(C)CCCN1c2ccccc2Sc2cnccc21	9%[11.4 µM]	·	·	7%	7%[11.4 µM]
CCC(C)OC(=O)c1cc(C)nc2c(Br)cc(Br)cc12 (stereo not given)	·	-100*	-21	?	2%
CCC(=O)Nc1nnc(C)s1	·	-106*	2	1%	3%
COC(=O)[C@H](COC(C)(C)C)NC(=O)O[C@@H]1C(=O)c2cc(OC)ccc2O[C@H]1c1cccc(OC)c1	·	·	·	9%	·
CCN(CC)c1nc2n(c(=S)n1)CCS2	-4%	-88*	2	3%[38.3 µM]	4%
CCOC(=O)Cn1c(=NC(=O)c2cc(-c3cccs3)nc3ccccc23)sc2cc(S(N)(=O)=O)ccc21	·	-10	·	-1%	-2%
Cc1ccc(-c2nc3cccnc3o2)cc1NC(=O)COc1ccc(Cl)cc1C	?	9	?	6.3µM*	5%
SMILES	ALOX15B inhib	PNC assembly inh	IMPase inh	IMPase Li cell	ALOX12 inhib
N#Cc1c(N)n[nH]c1-c1cc2c([nH]1)CCCC2	·	-100*	9	-5%	-11%
CS(=O)(=O)N(CC(=O)O)Cc1ccccc1	-12%[11.4 µM]	·	·	0%	-4%[11.4 µM]
CC1=CC(C)C(C(=O)O)C(C(=O)O)C1 (stereo not given)	-3%	-81*	-9	16%[38.3 µM]	6%
O=C1NC2=C(CCc3ccccc32)C(c2ccccc2)N1 (stereo not given)	·	-113*	·	-5%	-4%
CCN=c1scc(-c2ccccc2)n1/N=C/c1ccccn1	·	-125*	·	-5%	3%
COc1ccc(NC(=O)CSc2ccc3c4c(cccc24)C(=O)c2ccccc2-3)cc1	16µM*	48	-4	-5%[38.3 µM]	0%
COc1ccc(Oc2nccc(OC)c2C#N)cc1	3%	-23	8	-1%	-2%
Cc1cccc(N2CCN(CC(O)COCc3cccs3)CC2)c1C (stereo not given)	·	-115*	-9	·	-4%
CCOC(=O)c1cc(-c2ccccc2)sc1NC(=O)COC(=O)c1ccc(Cl)c(S(N)(=O)=O)c1	·	·	·	13µM*	·
CC1(C)[C@@H]2CC[C@@](C)(C2)[C@H]1OC(=O)c1ccccc1C(=O)O	-4%[11.4 µM]	·	·	1%	3%[11.4 µM]
Cc1c(NC(=O)c2ccc(Br)o2)cccc1-c1nc2ccccc2o1	·	·	-2	·	·
COC(=O)c1cccc(NC(=O)c2cnoc2C)c1	·	-119*	5	3%	6%
COC(=O)c1nnc(C(=O)NCc2ccccc2)c2[nH]c3ccccc3c12	·	·	·	-5%	·
CCc1c(C)n([O-])c2c([n+]1=O)CCC2	2%[2.29 µM]	-81*	1	7%[38.3 µM]	-1%
CCN(CC)c1ccc(NC(=O)c2cccc(OC)c2)c(C)c1	5%	?	6	29%[38.3 µM]	3%
Cc1cc(NS(=O)(=O)c2ccc(NC(=O)COc3ccccc3Br)cc2)no1	·	·	-6	·	·
Brc1cccc(CNCc2cccs2)c1	·	-89*	·	-11%	4%
CCc1ccc2[nH]c(=O)c(CN(Cc3ccco3)S(=O)(=O)c3ccc4c(c3)OCCO4)cc2c1	0%	29	-1	11µM*	-5%
CCN1CCN(CCCNc2ncnc3nc[nH]c23)CC1	1%	?	1	29%[38.3 µM]	0%
Cc1cc(NC(=O)CCC(=O)N(CC(=O)NCC2CCCO2)c2ccc3c(c2)OCCO3)no1 (stereo not given)	·	-6	·	-12%	-2%
Cc1cc(C)c2c(N)c(C(=O)NCc3ccco3)sc2n1	·	-98*	-5	1%	3%
CCOc1ccccc1C1CC(=O)Nc2cc3c(cc21)OCCO3 (stereo not given)	0%	-86*	6	16%[38.3 µM]	-4%
COc1ccc(NC(=O)Cn2cc(S(=O)(=O)Cc3ccccc3)c3ccccc32)c(OC)c1	·	16	-1	8%	-6%
Cn1ccnc1C[C@@](C)(O)c1ccccc1	1%[11.4 µM]	·	·	13%	7%[11.4 µM]
CC[n+]1ccc(/C=C/c2ccc(N(C)C)cc2)c2ccccc21	·	·	·	155%	·
O=C(Nc1ccc2c(c1)OCO2)C1CCCN1C(=O)Nc1ccccc1F (stereo not given)	3%	-84*	-3	12%[38.3 µM]	-3%

From PubChem BioAssay
